Screening results from PubChem BioAssay.
This is a sample that favours compounds with a hit; in the whole collection about 4.2% have one here.
V-ATPase pH = yeast V-ATPase proton transport regulation by pHLuorin; S. cerevisiae, pHLuorin cytosolic pH fluorescence; response, % at 10 µM; 350,000 compounds, 0.37% hits; in the data active = response mostly above about 7.3%, no sharp cut-off; inactive = mostly below about 5.4%; also: actives read high
tim23-1 inh = tim23-1 yeast growth inhibition | S. cerevisiae tim23-1 growth, BacTiter-Glo luminescence, 24 h | 330,000 compounds, 1.3% hits | inhibition, % at 20 µM | AID 463212;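 active = growth inhibition of the mutant yeast at or above 50%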;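 also: temperature-sensitive mutant grown at 25 °C; plate controls were DMSO-treated mutant yeast for no effect and medium wells lacking yeast for full effect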
TIM10 inh = inhibits growth of TIM10 yeast strain. S. cerevisiae TIM10 strain growth, BacTiter-Glo luminescence, 24 h. inhibition, % at 10 µM. 330,000 compounds, 1.4% hits. AID 463195;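 active = inhibition of 40% or more at the single tested concentration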;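 also: wild-type TIM10 isogenic control strain grown at permissive 25 °C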
tim10-1 inh = tim10-1 yeast growth inhibition; S. cerevisiae tim10-1 ts strain growth, BacTiter-Glo, 24 h; inhibition, % at 20 µM; 330,000 compounds, 2.2% hits; AID 463190;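 active = inhibition of at least 40%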;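 also: mutant grown at 25 °C; 0% = DMSO wells with yeast and 100% = wells holding no yeast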
NALP3 yeast inh = inhibitors of NALP3 inflammasome in yeast; Yeast reconstituted NLRP3/ASC/caspase-1, beta-gal luminescence, 24 h; inhibition, % at 10 µM; 330,000 compounds, 0.39% hits;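 active = inhibition of 50% or more; inactive = inhibition below 50%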;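 also: plate controls were induced DMSO wells for no effect and uninduced yeast grown without galactose for full effect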
NALP1 yeast inh = NALP1 inhibition | S. cerevisiae NALP1/ASC/caspase-1 growth, X-gal OD620, 72 h | inhibition, % at 10 µM | 280,000 compounds, 0.61% hits; in the data active = inhibition mostly above about 24%, no sharp cut-off; inactive = mostly below about 32%
tim10-1 conf = confirmation of tim10-1 mutant yeast growth inhibitors; shares compounds with tim10-1 inh; S. cerevisiae tim10-1 ts strain growth, BacTiter-Glo, 24 h; inhibition, % at 20 µM; 7,400 compounds, 56% hits; AID 463213;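 active = inhibition of yeast growth at or above a set limit in either of two repeat tests at 20 µM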;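 also: tim10-1 mutant grown at permissive 25 °C to find synthetic lethal compounds; 0% = DMSO yeast wells and 100% = medium wells without yeast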
TIM10 conf = confirmation of TIM10 yeast growth inhibitors; shares compounds with TIM10 inh; S. cerevisiae tim10 strain growth, BacTiter-Glo luminescence, 24 h; inhibition, % at 10 µM; 4,600 compounds, 63% hits; AID 463215;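 active = inhibition of yeast growth at or above a set limit in either of two replicates at 10 µM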;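 also: this counterscreen used the strain with wild-type TIM10; 0% = yeast with DMSO and 100% = medium wells lacking yeast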
tim23-1 conf = tim23-1 yeast growth inhibition, confirmed; shares compounds with tim23-1 inh; S. cerevisiae tim23-1 growth, BacTiter-Glo luminescence, 24 h; inhibition, % at 20 µM; 4,400 compounds, 83% hits; AID 463218;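 active = inhibition above about 39% in either of two replicate wells at 20 µM, limit read from the data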;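 also: temperature-sensitive tim23-1 mutant grown at 25 °C; 0% = DMSO wells with yeast and 100% = medium wells without yeast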
The depositor's hits bear a star.

`CNCc1ccccc1Sc1cc(O)ccc1O` gave V-ATPase pH 2.0, tim23-1 inh 60.1*, TIM10 inh 35.8, tim10-1 inh 50.9*, NALP3 yeast inh 17.9, NALP1 yeast inh 56.0*, tim10-1 conf 46.6* and tim23-1 conf 55.8*.
`COc1ccc(OC)c2sc(N3CCN(C(=O)c4ccc([N+](=O)[O-])s4)CC3)nc12` gave V-ATPase pH -4.0, tim23-1 inh -53.9, TIM10 inh -86.8, tim10-1 inh 34.3 and NALP3 yeast inh 7.9.
Screening COCCOC(=O)C(C#N)c1nc2ccccc2nc1N1CCCC1 (centres undefined) returned V-ATPase pH 0.7, tim23-1 inh 38.2, TIM10 inh 24.0, tim10-1 inh 30.3, NALP3 yeast inh 19.5 and NALP1 yeast inh 4.8.
`CSc1nnc2n(C)c3c(c(=O)n12)C1(CCCC1)Cc1ccccc1-3` gave V-ATPase pH -2.5, tim23-1 inh 62.4*, TIM10 inh 40.5*, tim10-1 inh 45.4*, NALP3 yeast inh -36.8, NALP1 yeast inh 17.2, tim10-1 conf 30.4, TIM10 conf 34.6* and tim23-1 conf 49.8*.
For N/C(=N\OC(=O)c1ccco1)c1ccc(Br)cc1 the results were V-ATPase pH -2.1, tim23-1 inh 61.6*, TIM10 inh 55.8*, tim10-1 inh 58.2*, NALP3 yeast inh 4.6, NALP1 yeast inh 0.5, tim10-1 conf 53.7*, TIM10 conf 50.6* and tim23-1 conf 76.2*.
Cc1cc(C)n(-c2cc(C(C)(C)C)nc3c(-c4ccccc4)cnn23)n1 was read as V-ATPase pH -2.0, tim23-1 inh 50.9*, TIM10 inh 26.7, tim10-1 inh 47.4*, NALP3 yeast inh 9.2, NALP1 yeast inh -5.1, tim10-1 conf 41.0* and tim23-1 conf 48.0*.
Screening CCN(CC)Cc1nc2nc(Cl)c(Cl)nc2[nH]1 returned V-ATPase pH 0.7.
`CC(=O)Nc1ccc(N=Cc2c(O)c3ccccc3oc2=O)cc1` gave V-ATPase pH -77.2, tim23-1 inh -4.8, TIM10 inh -10.6, tim10-1 inh 6.0, NALP3 yeast inh 4.4 and NALP1 yeast inh 18.1.
For Cn1c(NCCO)nc2c(c1=O)C1(CCCCC1)Cc1ccccc1-2 the results were V-ATPase pH 3.6, tim23-1 inh 58.8*, TIM10 inh 31.3, tim10-1 inh 59.5*, NALP3 yeast inh 10.5, NALP1 yeast inh -6.5, tim10-1 conf 37.1* and tim23-1 conf 62.9*.
`Oc1ccc(/C=N/Nc2ccc(C(F)(F)F)cn2)c(O)c1` gave V-ATPase pH -4.5, tim23-1 inh 78.2*, TIM10 inh 65.2*, tim10-1 inh 65.5*, NALP3 yeast inh 29.7, NALP1 yeast inh 4.9, tim10-1 conf 43.9*, TIM10 conf 71.8* and tim23-1 conf 77.7*.
For O=C1c2ccsc2SCCN1Cc1cccc(Cl)c1 the results were V-ATPase pH 9.2, tim23-1 inh 20.6, TIM10 inh -31.3, tim10-1 inh 14.5, NALP3 yeast inh 39.3 and NALP1 yeast inh 9.3.
Cc1ccc(Cl)cc1NC(=S)NCCCSC1CCCCC1 was read as V-ATPase pH -4.6, tim23-1 inh 39.0, TIM10 inh 42.3*, tim10-1 inh 42.4*, NALP3 yeast inh 12.1, NALP1 yeast inh 6.3, tim10-1 conf 26.5 and TIM10 conf 12.8.
`O=C(c1cn(-c2ccccc2)nc1-c1ccc(Cl)cc1)N1CCOCC1` gave V-ATPase pH 1.1, tim23-1 inh 46.2, TIM10 inh 31.4, tim10-1 inh 34.6, NALP3 yeast inh 10.2 and NALP1 yeast inh 19.9.
